# Entries with a potency or affinity are not part of this list.
# Test system: Escherichia coli
# Conditions: Concentration 20 uM; ASSAY_TEST Inhibition of Bacterial Growth; detection method Absorption (OD600); MEDIA CAMHB; plate type 384well; NBS; CORNING #3640; time 18 hr
row,Compound,Inhibition
1,CC(C)NCC(=O)Nc1cccc(C(=O)Nc2cccc(C(F)(F)F)c2)c1,-2.15%
2,CCC(NC(=O)c1ccccc1NC(=O)c1ccc(C)cc1)C(=O)OC (stereo not given),3.87%
3,CCN(CC)S(=O)(=O)c1ccc(Cl)c(C(=O)Nc2ccc3nc(C)sc3c2)c1,0.28%
4,COC(=O)c1c(NC(=O)c2cc3ccccc3oc2=O)sc2c1CCN(Cc1ccccc1)C2,12.69%
5,Cl.O=C(Nc1ccc(N2CCNCC2)nc1)c1oc(-c2ccccc2)nc1C(F)(F)F,0.64%
6,CN1CCC(c2cc(-c3ccncc3)c(-c3ccc(F)cc3)[nH]2)CC1,-2.15%
7,CCc1ccccc1-n1c(C)cn2c3c(=O)n(C(C(=O)OC)C(C)C)c(=O)n(C)c3nc12 (stereo not given),7.91%
8,O=C(N[C@H](Cc1ccccc1)C(=O)Nc1ccccc1N1CCOCC1)c1cccs1,8.05%
9,COc1ccc(-c2cnc3cnc(-c4cccc(OC(C)C)c4)cn23)cc1,4.77%
10,c1ccc(-c2cc(N3CCCCC3)c3ccccc3n2)nc1,7.94%
11,COc1cc(C2=NCCN2)ccc1-n1cc(-c2cccc(C3=NCCN3)c2)nn1.O=CO.O=CO,8.11%
12,Cc1cnc(N2CCN[C@@H](Cc3ccccc3)C2)nc1Oc1ccc(-n2ccnc2)cc1.Cl,-1.63%
13,CC1CCCCN1C(=O)NCCc1coc(-c2ccc(F)cc2)n1 (stereo not given),7.62%
14,O=C(NCc1ccoc1)N1CCN(Cc2ccc3c(c2)OCO3)CC1,3.25%
15,CC1(C)Cc2c(c(N3CCOCC3)nc3snc(Br)c23)CO1,4.52%
16,CN(C(=O)c1cc2c(-c3cncnc3)cccc2[nH]1)c1ccccc1,10.65%
17,O=C(NCc1cc(Cl)cc(Cl)c1)c1c(C(F)(F)F)nc2ccccn12,10.43%
18,Nc1ncnc2c1c(Cc1cccc3ccccc13)nn2CC1CCNCC1,-7.67%

row,Compound,Inhibition
1,Cc1cc(C(=O)Nc2cnn(Cc3ccc(Cl)cc3Cl)c2)no1,8.52%
2,Cc1cc(O)nc(-n2nc(C)cc2C)n1,6.91%
3,CCOC(=O)c1cc(-c2csc(Nc3c(C)cc(C)cc3C)n2)on1,5.47%
4,Cc1nn(C)cc1C(C)Nc1nncc(-c2ccc(C(F)(F)F)cc2)n1 (stereo not given),3.9%
5,COc1ccc(Cl)cc1NC(=O)CN(C)C(=O)c1cnn(-c2ccccc2)n1,-2.51%
6,CCOC(=O)c1c(NC(=O)c2c(F)c(F)c(F)c(F)c2F)sc(C(N)=O)c1C,12.47%
7,COc1ccc(C2=NN(C3CCCCCC3)C(=O)C2(C)C)cc1OCCCCOc1ccc(-c2nn[nH]n2)cc1,-0.89%
8,Cc1cc(C)nc(-n2nc(C)cc2Nc2ccccc2)n1,5.87%
9,CC1(COc2ccc(N3CCC(Oc4ccc(OC(F)(F)F)cc4)CC3)cc2)Cn2cc([N+](=O)[O-])nc2O1 (stereo not given),11.79%
10,Cc1cc(OCC(=O)Nc2ccc(C(C)C)cc2)n(C)c(=O)c1C#N,14.16%
11,CCOc1ccc(-c2nc(NC(=O)CS(=O)(=O)c3ccccc3)sc2C)cc1,-0.36%
12,Cc1ccc2[nH]c3c(NCCN(C)C)ncnc3c2c1,7.48%
13,O=C(NC1=NCCS1)c1sc2cc(F)ccc2c1Cl,-4.46%
14,CC(=O)O.CC(=O)O.Nc1ncnc2c1ncn2[C@@H]1O[C@H](COS(=O)(=O)NC(=O)c2ccccc2O)[C@@H](O)[C@H]1O,5.07%
15,Cl.Cl.Cl.NS(=O)(=O)c1cncc(-c2ccc3nccc(-c4cn[nH]c4)c3n2)c1,6.62%
16,Cc1ccc(NC(=O)c2cc(S(=O)(=O)NC(C)(C)C)ccc2C)nc1,8.11%
17,CS(=O)(=O)c1ccccc1C(=O)N(Cc1ccccc1)c1ccccc1,5.13%

# Reference: ChEMBL document CHEMBL4513149, “CO-ADD screening of MMV (CH) - MMV compounds” (2021)
